Measured values as given in paper PMC12820563, “FoxP3 forms a head-to-head dimer in vivo and stabilizes its multimerization on adjacent microsatellites”.
The full ranking holds about 16,000 sequences; the median of “rpm ratio (pull-down/input)” is about 0.94, and the highest 2% start at about 1.7. Only a selection was taken, and the highest values are over-represented in it overall.

Each sequence was assayed against T1, MBP-FoxP1dN (Mus musculus, UniProt P58462 326-579) (assay: PD-seq (MBP pull-down with sequencing); 20 mM Tris-HCl pH 7.5, 100 mM NaCl, 1.5 mM MgCl2, 0.4 uM protein, 0.1 uM dsDNA library, 30 min, room temperature, amylose pull-down; high values mean tight binding). Settings: protein: recombinant; tags: His6-MBP; chain copies: 2; dsDNA, one strand shown.
T1 sequence: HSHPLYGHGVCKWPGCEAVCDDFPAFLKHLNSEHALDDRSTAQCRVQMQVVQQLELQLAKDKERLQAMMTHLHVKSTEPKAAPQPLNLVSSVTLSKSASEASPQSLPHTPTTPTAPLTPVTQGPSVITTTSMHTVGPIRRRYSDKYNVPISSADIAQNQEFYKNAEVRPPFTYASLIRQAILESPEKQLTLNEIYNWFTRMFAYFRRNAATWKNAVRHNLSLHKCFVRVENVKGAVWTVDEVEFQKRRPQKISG
In short: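 In Tris pH 7.5 buffer with NaCl and MgCl2, 0.4 µM His6-MBP-tagged mouse FoxP3 or FoxP1 fragment lacking the N-terminus, from E. coli, met 0.1 µM Klenow-filled double-stranded degenerate DNA library for 30 min at room temperature. Three washes on amylose resin followed capture of the complexes, then proteinase K release of DNA, PCR barcoding and Illumina sequencing. Binding is taken as pooled-replicate reads-per-million enrichment of pull-down relative to input.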

Sequence	binding signal
GATGATTGTTCTCCCAGCTGATGAATTAAAAAGTTCGAGTAAACAAATTTTCCTAATCTTTCTGTTCAAGCGCCATCTAC	0.935 RPM ratio (pull-down/input)
GATGATTGTTCTCCCAGCTGATGAATTGAAAATCTCGAGTAAACAAATTTTCCTAATCTTTCTGTTCAAGCGCCATCTAC	0.791 RPM ratio (pull-down/input)
GATGATTGTTCTCCCAGCTGATGAATTAAGTGTATCGAGTAAACAAATTTTCCTAATCTTTCTGTTCAAGCGCCATCTAC	1.28 RPM ratio (pull-down/input)
GATGATTGTTCTCCCAGCTGATGAATTTGTGTAATCGAGTAAACAAATTTTCCTAATCTTTCTGTTCAAGCGCCATCTAC	1.97 RPM ratio (pull-down/input)
GATGATTGTTCTCCCAGCTGATGAATTCTTGGTTTCGAGTAAACAAATTTTCCTAATCTTTCTGTTCAAGCGCCATCTAC	0.962 RPM ratio (pull-down/input)
GATGATTGTTCTCCCAGCTGATGAATTTGGTTGGTCGAGTAAACAAATTTTCCTAATCTTTCTGTTCAAGCGCCATCTAC	0.868 RPM ratio (pull-down/input)
GATGATTGTTCTCCCAGCTGATGAATTGCATCCCTCGAGTAAACAAATTTTCCTAATCTTTCTGTTCAAGCGCCATCTAC	1.46 RPM ratio (pull-down/input)
GATGATTGTTCTCCCAGCTGATGAATTCTTTGTTTCGAGTAAACAAATTTTCCTAATCTTTCTGTTCAAGCGCCATCTAC	1.23 RPM ratio (pull-down/input)
GATGATTGTTCTCCCAGCTGATGAATTATTGTGGTCGAGTAAACAAATTTTCCTAATCTTTCTGTTCAAGCGCCATCTAC	1.51 RPM ratio (pull-down/input)
GATGATTGTTCTCCCAGCTGATGAATTTTTTTTGTCGAGTAAACAAATTTTCCTAATCTTTCTGTTCAAGCGCCATCTAC	0.87 RPM ratio (pull-down/input)
GATGATTGTTCTCCCAGCTGATGAATTTTTTTCATCGAGTAAACAAATTTTCCTAATCTTTCTGTTCAAGCGCCATCTAC	1.02 RPM ratio (pull-down/input)
GATGATTGTTCTCCCAGCTGATGAATTGCTGATGTCGAGTAAACAAATTTTCCTAATCTTTCTGTTCAAGCGCCATCTAC	1.22 RPM ratio (pull-down/input)
GATGATTGTTCTCCCAGCTGATGAATTATATCTATCGAGTAAACAAATTTTCCTAATCTTTCTGTTCAAGCGCCATCTAC	0.985 RPM ratio (pull-down/input)
GATGATTGTTCTCCCAGCTGATGAATTGGGTATCTCGAGTAAACAAATTTTCCTAATCTTTCTGTTCAAGCGCCATCTAC	0.935 RPM ratio (pull-down/input)
GATGATTGTTCTCCCAGCTGATGAATTCGAGTGGTCGAGTAAACAAATTTTCCTAATCTTTCTGTTCAAGCGCCATCTAC	0.752 RPM ratio (pull-down/input)
GATGATTGTTCTCCCAGCTGATGAATTCTCATGTTCGAGTAAACAAATTTTCCTAATCTTTCTGTTCAAGCGCCATCTAC	0.861 RPM ratio (pull-down/input)
GATGATTGTTCTCCCAGCTGATGAATTCCTAAAATCGAGTAAACAAATTTTCCTAATCTTTCTGTTCAAGCGCCATCTAC	0.966 RPM ratio (pull-down/input)
GATGATTGTTCTCCCAGCTGATGAATTGGCGATTTCGAGTAAACAAATTTTCCTAATCTTTCTGTTCAAGCGCCATCTAC	0.865 RPM ratio (pull-down/input)
GATGATTGTTCTCCCAGCTGATGAATTGCTATGCTCGAGTAAACAAATTTTCCTAATCTTTCTGTTCAAGCGCCATCTAC	1.01 RPM ratio (pull-down/input)
GATGATTGTTCTCCCAGCTGATGAATTGTTTGGATCGAGTAAACAAATTTTCCTAATCTTTCTGTTCAAGCGCCATCTAC	1.65 RPM ratio (pull-down/input)
GATGATTGTTCTCCCAGCTGATGAATTGGAACGTTCGAGTAAACAAATTTTCCTAATCTTTCTGTTCAAGCGCCATCTAC	0.904 RPM ratio (pull-down/input)

Sequence	binding signal
GATGATTGTTCTCCCAGCTGATGAATTCTTGTGTTCGAGTAAACAAATTTTCCTAATCTTTCTGTTCAAGCGCCATCTAC	1.6 RPM ratio (pull-down/input)
GATGATTGTTCTCCCAGCTGATGAATTCCTCAAGTCGAGTAAACAAATTTTCCTAATCTTTCTGTTCAAGCGCCATCTAC	0.819 RPM ratio (pull-down/input)
GATGATTGTTCTCCCAGCTGATGAATTAGTACTGTCGAGTAAACAAATTTTCCTAATCTTTCTGTTCAAGCGCCATCTAC	1 RPM ratio (pull-down/input)
GATGATTGTTCTCCCAGCTGATGAATTACCATTGTCGAGTAAACAAATTTTCCTAATCTTTCTGTTCAAGCGCCATCTAC	1.04 RPM ratio (pull-down/input)
GATGATTGTTCTCCCAGCTGATGAATTTTGTGTTTCGAGTAAACAAATTTTCCTAATCTTTCTGTTCAAGCGCCATCTAC	1.58 RPM ratio (pull-down/input)
GATGATTGTTCTCCCAGCTGATGAATTCCTACCGTCGAGTAAACAAATTTTCCTAATCTTTCTGTTCAAGCGCCATCTAC	0.731 RPM ratio (pull-down/input)
GATGATTGTTCTCCCAGCTGATGAATTGTTGTTATCGAGTAAACAAATTTTCCTAATCTTTCTGTTCAAGCGCCATCTAC	2.91 RPM ratio (pull-down/input)
GATGATTGTTCTCCCAGCTGATGAATTTGCAGTTTCGAGTAAACAAATTTTCCTAATCTTTCTGTTCAAGCGCCATCTAC	1.02 RPM ratio (pull-down/input)
GATGATTGTTCTCCCAGCTGATGAATTTATTTTATCGAGTAAACAAATTTTCCTAATCTTTCTGTTCAAGCGCCATCTAC	1.46 RPM ratio (pull-down/input)
GATGATTGTTCTCCCAGCTGATGAATTGTTTTCATCGAGTAAACAAATTTTCCTAATCTTTCTGTTCAAGCGCCATCTAC	1.96 RPM ratio (pull-down/input)
GATGATTGTTCTCCCAGCTGATGAATTCGGTAAATCGAGTAAACAAATTTTCCTAATCTTTCTGTTCAAGCGCCATCTAC	1.22 RPM ratio (pull-down/input)
GATGATTGTTCTCCCAGCTGATGAATTCAACGCGTCGAGTAAACAAATTTTCCTAATCTTTCTGTTCAAGCGCCATCTAC	0.959 RPM ratio (pull-down/input)
GATGATTGTTCTCCCAGCTGATGAATTAAAAATGTCGAGTAAACAAATTTTCCTAATCTTTCTGTTCAAGCGCCATCTAC	0.979 RPM ratio (pull-down/input)
GATGATTGTTCTCCCAGCTGATGAATTAAAAATATCGAGTAAACAAATTTTCCTAATCTTTCTGTTCAAGCGCCATCTAC	1.35 RPM ratio (pull-down/input)
GATGATTGTTCTCCCAGCTGATGAATTGCTGTTGTCGAGTAAACAAATTTTCCTAATCTTTCTGTTCAAGCGCCATCTAC	2.5 RPM ratio (pull-down/input)
GATGATTGTTCTCCCAGCTGATGAATTATTTTGGTCGAGTAAACAAATTTTCCTAATCTTTCTGTTCAAGCGCCATCTAC	1.35 RPM ratio (pull-down/input)
GATGATTGTTCTCCCAGCTGATGAATTTTATGTCTCGAGTAAACAAATTTTCCTAATCTTTCTGTTCAAGCGCCATCTAC	0.899 RPM ratio (pull-down/input)
GATGATTGTTCTCCCAGCTGATGAATTAATTCCTTCGAGTAAACAAATTTTCCTAATCTTTCTGTTCAAGCGCCATCTAC	0.955 RPM ratio (pull-down/input)
GATGATTGTTCTCCCAGCTGATGAATTATGAATTTCGAGTAAACAAATTTTCCTAATCTTTCTGTTCAAGCGCCATCTAC	1.03 RPM ratio (pull-down/input)
GATGATTGTTCTCCCAGCTGATGAATTGTATTGTTCGAGTAAACAAATTTTCCTAATCTTTCTGTTCAAGCGCCATCTAC	2.26 RPM ratio (pull-down/input)
GATGATTGTTCTCCCAGCTGATGAATTTACTAAATCGAGTAAACAAATTTTCCTAATCTTTCTGTTCAAGCGCCATCTAC	1.72 RPM ratio (pull-down/input)

Sequence	binding signal
GATGATTGTTCTCCCAGCTGATGAATTTTCCCTCTCGAGTAAACAAATTTTCCTAATCTTTCTGTTCAAGCGCCATCTAC	0.877 RPM ratio (pull-down/input)
GATGATTGTTCTCCCAGCTGATGAATTTATTGACTCGAGTAAACAAATTTTCCTAATCTTTCTGTTCAAGCGCCATCTAC	1.85 RPM ratio (pull-down/input)
GATGATTGTTCTCCCAGCTGATGAATTGCACTCCTCGAGTAAACAAATTTTCCTAATCTTTCTGTTCAAGCGCCATCTAC	1.15 RPM ratio (pull-down/input)
GATGATTGTTCTCCCAGCTGATGAATTTTTTATTTCGAGTAAACAAATTTTCCTAATCTTTCTGTTCAAGCGCCATCTAC	1.04 RPM ratio (pull-down/input)
GATGATTGTTCTCCCAGCTGATGAATTTGTGTTGTCGAGTAAACAAATTTTCCTAATCTTTCTGTTCAAGCGCCATCTAC	2.64 RPM ratio (pull-down/input)
GATGATTGTTCTCCCAGCTGATGAATTTGCGATCTCGAGTAAACAAATTTTCCTAATCTTTCTGTTCAAGCGCCATCTAC	0.924 RPM ratio (pull-down/input)
GATGATTGTTCTCCCAGCTGATGAATTGGCTAAGTCGAGTAAACAAATTTTCCTAATCTTTCTGTTCAAGCGCCATCTAC	0.879 RPM ratio (pull-down/input)
GATGATTGTTCTCCCAGCTGATGAATTAGGAACGTCGAGTAAACAAATTTTCCTAATCTTTCTGTTCAAGCGCCATCTAC	0.882 RPM ratio (pull-down/input)
GATGATTGTTCTCCCAGCTGATGAATTGTTTAGCTCGAGTAAACAAATTTTCCTAATCTTTCTGTTCAAGCGCCATCTAC	1.89 RPM ratio (pull-down/input)
GATGATTGTTCTCCCAGCTGATGAATTGATGACCTCGAGTAAACAAATTTTCCTAATCTTTCTGTTCAAGCGCCATCTAC	1.02 RPM ratio (pull-down/input)
GATGATTGTTCTCCCAGCTGATGAATTGGTCAATTCGAGTAAACAAATTTTCCTAATCTTTCTGTTCAAGCGCCATCTAC	1.08 RPM ratio (pull-down/input)
GATGATTGTTCTCCCAGCTGATGAATTCTATTAGTCGAGTAAACAAATTTTCCTAATCTTTCTGTTCAAGCGCCATCTAC	1.14 RPM ratio (pull-down/input)
GATGATTGTTCTCCCAGCTGATGAATTCACCCGGTCGAGTAAACAAATTTTCCTAATCTTTCTGTTCAAGCGCCATCTAC	0.783 RPM ratio (pull-down/input)
GATGATTGTTCTCCCAGCTGATGAATTATTTATTTCGAGTAAACAAATTTTCCTAATCTTTCTGTTCAAGCGCCATCTAC	2.06 RPM ratio (pull-down/input)
GATGATTGTTCTCCCAGCTGATGAATTTCTACATTCGAGTAAACAAATTTTCCTAATCTTTCTGTTCAAGCGCCATCTAC	0.939 RPM ratio (pull-down/input)
GATGATTGTTCTCCCAGCTGATGAATTCTCTGGCTCGAGTAAACAAATTTTCCTAATCTTTCTGTTCAAGCGCCATCTAC	0.769 RPM ratio (pull-down/input)
GATGATTGTTCTCCCAGCTGATGAATTCAGGCGGTCGAGTAAACAAATTTTCCTAATCTTTCTGTTCAAGCGCCATCTAC	0.783 RPM ratio (pull-down/input)
GATGATTGTTCTCCCAGCTGATGAATTCCTGTGTTCGAGTAAACAAATTTTCCTAATCTTTCTGTTCAAGCGCCATCTAC	1.26 RPM ratio (pull-down/input)
GATGATTGTTCTCCCAGCTGATGAATTTGAAATCTCGAGTAAACAAATTTTCCTAATCTTTCTGTTCAAGCGCCATCTAC	0.737 RPM ratio (pull-down/input)
GATGATTGTTCTCCCAGCTGATGAATTCTATTACTCGAGTAAACAAATTTTCCTAATCTTTCTGTTCAAGCGCCATCTAC	0.895 RPM ratio (pull-down/input)
GATGATTGTTCTCCCAGCTGATGAATTGACCGCGTCGAGTAAACAAATTTTCCTAATCTTTCTGTTCAAGCGCCATCTAC	0.965 RPM ratio (pull-down/input)
